Values joined by “and” are separate entries in the source; they are usually repeats but may differ in a detail not shown here. Equal entries are not always repeated. The campaign covered roughly 360,000 compounds. About 3,600 (1%) were called active.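 Rule for the calls: active = compounds whose plate-normalised and pattern-corrected inhibition of the luciferase reporter signal at the single screening dose is 50% or more; inactive = the rest.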 The sample as a whole holds a higher share of actives than the screen did.
Assay: TROY pathway blockers in reporter cells – Q293 LMP1-TROYcd cells, NF-kB luciferase, uHTS, primary screen (AID 1347056)
Details: 4 h, at 10 µM, stronger effect = higher value

Structure (SMILES)	inhibition
COc1cccc(CCNC(=O)c2cccc(NC(=O)C3=C(C)OCCS3)c2)c1	13.6% (inactive)
O=C1CCCN1C(=O)COc1ccc([N+](=O)[O-])cc1	9.48% (inactive)
COc1cccc(C(=O)OCc2cc(=O)oc3c(C)c(C)ccc23)c1OC	54.5% (active)
COC(=O)C1=C(C(=O)OC)[C@@H]2N(C)c3ccccc3[C@@]23C[C@@H](C(=O)OC)N(C(=O)c2ccco2)C3=N1	7.75% (inactive)
O=C(O)CSCC(=O)Nc1ccc(C(F)(F)F)cc1	5.82% (inactive)
CCN1C(=O)[C@@H]2[C@@H]3CN(S(=O)(=O)c4ccccc4C)[C@@H](c4ccc(Cl)cc4)[C@@H]3C(=O)C[C@@H]2C1=O	14.4% (inactive)
CC(C)CN(C(=O)CN1CCN(S(=O)(=O)c2ccccc2)CC1)c1c(N)n(CC(C)C)c(=O)[nH]c1=O	3.32% (inactive)
COc1ccccc1CN(C)c1nnnn1-c1ccccc1	7.2% (inactive)
COc1ccc(-c2c(C)cc3oc(=O)cc(-c4ccccc4)c3c2C)cc1F	-22% (inactive)
CC(=O)c1cccc(NC(=O)C2CCN(C(=O)c3ccccc3Cl)CC2)c1	1.66% (inactive)
COc1ccc(C(=O)NC(C)CCc2ccccc2)c(OC)c1 (stereo not drawn)	-16.4% (inactive)
COc1ccccc1/C=C/CN1CCC(CO)(Cc2ccccc2)CC1	-1.26% (inactive)
COc1ccc(CNS(=O)(=O)c2ccc(-c3cnc(C4CC4)o3)cc2)cc1	26% (inactive)
COC(c1ccccc1)(c1ccccc1)C(Oc1nc(C)cc(C)n1)C(=O)O (stereo not drawn)	4.6% (inactive)
CC(Nc1nc(C(F)(F)F)nc2ccccc12)c1cccs1 (stereo not drawn)	60.8% (active)
COc1ccc2c(c1)c(=Cc1ccc(N(C)C)cc1)c1cc(-c3ccccc3)[n+](C)n12	69.4% (active)
COc1ccc(NC(=S)SC)cc1OC	55.6% (active)
O=C(C1CCC1)N1CCN(S(=O)(=O)c2ccc([N+](=O)[O-])cc2)CC1	-10.9% (inactive)
CN1CCN(c2ccc(NC(=O)c3ccc4c(c3)OCCO4)cc2Cl)CC1	22.3% (inactive)
Cc1ccc(-c2nc3ccc(Br)cn3c2Cc2ccccc2C(F)(F)F)cc1	-33.5% (inactive)
Cc1ccc(C(=O)OC(C)CN2CCOCC2)cc1 (stereo not drawn)	-24.8% (inactive)
Cn1cc(/C=C/c2nc3ccccc3c(=O)n2-c2cccc([N+](=O)[O-])c2)c2ccccc21	53.2% (active)

Structure (SMILES)	inhibition
COc1ccc(-n2ncc3c(SCC(=O)NNC(C)=O)ncnc32)cc1	-14.8% (inactive)
CCCCN1C(=S)NC[C@@H]1C(C)CC (stereo partly drawn)	-3.76% (inactive)
CCOc1cc(/C=N/NC(=O)OC)ccc1OCCSc1ccc(Cl)cc1	14.9% (inactive)
O=C(CN(c1ccc2c(c1)OCCO2)S(=O)(=O)c1ccccc1)Nc1ccc2c(c1)OCO2	-3.48% (inactive)
N#Cc1c(NC(=O)CCCN2C(=O)c3ccccc3C2=O)oc(-c2ccccc2)c1-c1ccccc1	-11.3% (inactive)
CCn1c(SCc2cccc(C(=O)O)c2)nnc1-c1ccc(Cl)cc1	6.17% (inactive)
CCN(CCCNC(=O)CCn1c(=O)[nH]c2ccsc2c1=O)c1ccccc1	0.42% (inactive)
COc1ccc(C(C)=O)cc1CN1C(=O)NC2(CCCCC2C)C1=O (stereo not drawn)	19% (inactive)
CN1CCN(c2ccncc2S(=O)(=O)N2CCCC2)CC1	-13.2% (inactive)
CCN1CCN(C(=O)CCN2C(=O)c3ccccc3C2=O)CC1	13.8% (inactive)
C[C@@H]1CC[C@]2(O[C@@H](CCO)C[C@H](O)[C@H]2O)O1	0.26% (inactive)
CCOC(=O)/C(C#N)=C\c1c(C)cc(C)c(COC(C)=O)c1C	-28.3% (inactive)
CCN(CC)CCNC(=O)c1sc2ncn(CC(=O)Nc3ccc(C)c(Cl)c3)c(=O)c2c1C	6.8% (inactive)
OCc1nc(CO)n(Cc2ccccc2)n1	11.6% (inactive)
CCn1c(C(C)NC(=O)c2ccc(C)cc2)n[nH]c1=S (stereo not drawn)	21.8% (inactive)
COc1ccc(OC)c(Nc2nc3ccccc3n3cnnc23)c1	-14.2% (inactive)
Cc1cc(C(C)(C)C)cc(C)c1N	2.63% (inactive)
CCCC(C(=O)NC1CCCC1)N(C(=O)Cn1nnc(-c2ccc(C)o2)n1)c1cccc(O)c1 (stereo not drawn)	-5.35% (inactive)
CC(=O)Nc1cccc(C(=O)OCC(=O)NCc2cc(C)c(O)c(C)c2)c1	-29% (inactive)
CSc1ncnc2c1ncn2CC(=O)C1CCC2C3CCC4=CC(=O)CCC4(C)C3CCC12C (stereo not drawn)	76.2% (active)
Cc1ccc(F)cc1NC(=O)N1CCCN(c2ccc(C(F)(F)F)cn2)CC1	8.63% (inactive)
CC12CCC(=O)C=C1CCC1C2C(O)CC2(C)C1CCC2(O)C(O)CO (stereo not drawn)	1.9% (inactive)

Structure (SMILES)	inhibition
O=C(NC1=CC(=O)c2ccccc2C1=O)c1ccccc1	63.7% (active)
CCCCCCCNc1nc(Cl)nc(NCCO)n1	4.41% (inactive)
Cc1ccc(Cc2c(-c3ccc(C)cc3)nc3c4ccccc4ccn23)cc1	54.4% (active)
O=C(COC(=O)c1ccc(O)cc1O)c1ccc2c(c1)OCCO2	1.99% (inactive)
Cc1nnc(OCC(=O)NCCC2=CCCCC2)c2ccccc12	-8.28% (inactive)
COc1cc(/C=C/C(=O)O)cc(S(=O)(=O)Nc2ccccc2C(=O)NCCc2ccccc2)c1OC	-15.9% (inactive)
O=C(O)c1ccc2c(=O)n3c(nc2c1)/C(=C/c1ccc(OC(F)F)cc1OC(F)F)CC3	1.62% (inactive)
COc1cccc(/C=C(/CC(=O)Nc2ccc(N3CCOCC3)cc2)c2nc3ccccc3s2)c1	54.8% (active)
Cc1ccc(S(=O)(=O)N(CC(=O)Nc2cccc([N+](=O)[O-])c2)Cc2ccc(Cl)cc2)cc1	44.3% (inactive)
O=C(N=C1SC2CS(=O)(=O)CC2N1Cc1ccccc1)c1ccccc1 (stereo not drawn)	-0.57% (inactive)
CC(=O)Nc1ccc(NC(=O)CSC2=NS(=O)(=O)c3ccccc3N2)cc1	-4.58% (inactive)
Nc1nc(NCc2ccccc2)n(-c2ccccc2)n1	11.4% (inactive)
N#Cc1c(-c2cccs2)nc(SCC(=O)c2ccc(Br)cc2)[nH]c1=O	18.2% (inactive)
N#CC(C(=O)c1ccc(S(=O)(=O)N2CCCCCC2)cc1)c1nc2ccccc2[nH]1 (stereo not drawn)	51.6% (active)
Cc1ccsc1C(=O)OCC(=O)Nc1cccc(F)c1	-57.4% (inactive)
COc1ccc(N2CC(C)Cn3c2nc2c3c(=O)n(Cc3ccccc3F)c(=O)n2C)c(OC)c1 (stereo not drawn)	24.4% (inactive)
N#Cc1cccc(NC(=O)COC(=O)c2ccccc2C(=O)c2ccc(Cl)c([N+](=O)[O-])c2)c1	66.1% (active)
CCc1ccc(NC(=O)C(C)OC(=O)/C=C/c2cccc([N+](=O)[O-])c2)cc1 (stereo not drawn)	7.86% (inactive)
CN(C)/C=C/C(=O)c1cnc2sccn2c1=O	11.6% (inactive)
Cc1ccsc1C(=O)OCC(=O)NCCc1ccccc1	-56.3% (inactive)
CN1OC[C@@H]2CN(S(=O)(=O)c3cccc4ccccc34)[C@H](c3ccc(N4CCCCC4)cc3)C[C@@H]21	14.6% (inactive)
CN(C(=O)COc1ncnc2c1cnn2-c1ccccc1)C1CCCCC1	11.5% (inactive)

Structure (SMILES)	inhibition
CCCCC[C@H]1CN(C2CCCCC2)C(=O)[C@@H]1CC(=O)NCc1ccc(OC)cc1	14.9% (inactive)
O=C(Nc1ccccc1)Nc1nnc(COc2ccccc2F)s1	53.5% (active)
CC(=O)N1CCCc2cc(S(=O)(=O)N3CCCC(C(=O)N4CCN(c5cccc(Cl)c5)CC4)C3)ccc21 (stereo not drawn)	54.2% (active)
Cc1cccc(-c2nc3ccc(C(=O)NCCN4CCN(C)CC4)cc3nc2-c2cccc(C)c2)c1	-28% (inactive)
OC[C@@H]1CN(Cc2ccc(-c3ccccc3)cc2)C[C@H](n2cnc3c(NC4CCCC4)ncnc32)O1	52.3% (active)
COc1cccc(OCc2cc(/C=N/NC(=O)c3nc(Cl)c(Cl)c(N)c3Cl)ccc2OC)c1	11.1% (inactive)
O=C(CN1C(=O)/C(=C/c2ccccc2F)Sc2ccccc21)NCc1cccnc1	44.7% (inactive)
COc1ccc(-c2nn(-c3ccccc3)cc2/C=C2/SC(=S)N(CCCC(=O)O)C2=O)c(C)c1	58% (active)
COc1ccc(-n2nnnc2-c2nc3ccccc3s2)cc1	73% (active)
Cc1cccc(NC(=O)CSc2nc3[nH]ncc3c(=O)[nH]2)c1	80.2% (active)
COC(=O)c1ccccc1NC(=O)Cn1nc(C(F)(F)F)c2c1CCC2	-27% (inactive)
CC(=O)Nc1nc2c(s1)C(=O)NCC(C)(C)C2	16.5% (inactive)
O=C1Cc2ccccc2Sc2ccc(Cl)cc21	-41.4% (inactive)
CC(=O)N1CCN(S(=O)(=O)c2cccc(C(=O)NC3CCC(C)CC3)c2)CC1 (stereo not drawn)	5.64% (inactive)
CCOC(=O)Cn1c(O)c(N=NC(=O)CNC(=O)Cc2ccccc2)c2ccccc21	-7.61% (inactive)
C#C[C@]1(O)CC[C@H]2[C@@H]3CCC4=CC(=O)CC[C@@H]4[C@H]3CC[C@@]21CC	-7.9% (inactive) and -4.22% (inactive)
O=C(NCc1ccccc1CN1CCCC1)C1CCN(S(=O)(=O)c2ccc(Cl)cc2)CC1	4.08% (inactive)
CC(C)(C)c1ccc(S(=O)(=O)N2CCN(C(=O)c3ccc4c(c3)C(=O)N(Cc3ccncc3)C4=O)CC2)cc1	1.2% (inactive)
O=C(COC(=O)c1cccnc1Cl)NC(=O)NC1CCCCC1	-1.94% (inactive)
O=C(Nc1sc2c(c1-c1nc3ccccc3[nH]1)CCCC2)C1CC1	-11.2% (inactive)
COc1ccc(/C(O)=C2/C(=O)C(=O)N(c3nc(C)c(C)s3)C2c2ccco2)cc1 (stereo not drawn)	-21.4% (inactive)
O=c1c2ccccc2c(-c2ccc(F)cc2)nn1-c1ccc(C(F)(F)F)cc1	-12.3% (inactive)

— PubChem BioAssay AID1347056 (Sanford-Burnham Center for Chemical Genomics, 2019)
